Common to all, as to assay: protein-binding microarray (PBM); PBM: ~300 nM protein, 6 mM HEPES pH 7.8, 80 mM KCl, 0.5 mM EDTA, 0.5 mM EGTA, 6% glycerol, 35 ng/ul poly-dIdC, 1% milk, 1 h, room temperature; Ap Aiptasia and Nv Nematostella (sea anemones) / Co Capsaspora / Aq Amphimedon (sponge) / Dm Drosophila / Hu human; RHD is the Rel homology domain; high values mean tight binding
What all share (settings): dsDNA, one strand shown

The target in one assay is T1, GST-Ap-NF-kB RHD (Exaiptasia pallida (Aiptasia), UniProt A0A913YAJ5 2-422).
T1 sequence: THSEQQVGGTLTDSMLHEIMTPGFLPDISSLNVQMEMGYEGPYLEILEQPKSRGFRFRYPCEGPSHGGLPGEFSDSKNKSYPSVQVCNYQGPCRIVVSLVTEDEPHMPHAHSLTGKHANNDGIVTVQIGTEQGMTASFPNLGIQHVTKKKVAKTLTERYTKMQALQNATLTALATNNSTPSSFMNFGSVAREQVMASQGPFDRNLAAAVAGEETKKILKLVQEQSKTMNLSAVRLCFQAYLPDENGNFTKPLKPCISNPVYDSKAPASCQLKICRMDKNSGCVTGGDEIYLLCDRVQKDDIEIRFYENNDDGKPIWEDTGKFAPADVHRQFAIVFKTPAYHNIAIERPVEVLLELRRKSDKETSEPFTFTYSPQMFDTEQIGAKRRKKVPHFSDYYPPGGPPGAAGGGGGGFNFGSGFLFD

Assay [1] deals with T2, GST-Nv-NF-kB (Cys allele) (Nematostella vectensis, UniProt E5G601 2-411).
T2 sequence: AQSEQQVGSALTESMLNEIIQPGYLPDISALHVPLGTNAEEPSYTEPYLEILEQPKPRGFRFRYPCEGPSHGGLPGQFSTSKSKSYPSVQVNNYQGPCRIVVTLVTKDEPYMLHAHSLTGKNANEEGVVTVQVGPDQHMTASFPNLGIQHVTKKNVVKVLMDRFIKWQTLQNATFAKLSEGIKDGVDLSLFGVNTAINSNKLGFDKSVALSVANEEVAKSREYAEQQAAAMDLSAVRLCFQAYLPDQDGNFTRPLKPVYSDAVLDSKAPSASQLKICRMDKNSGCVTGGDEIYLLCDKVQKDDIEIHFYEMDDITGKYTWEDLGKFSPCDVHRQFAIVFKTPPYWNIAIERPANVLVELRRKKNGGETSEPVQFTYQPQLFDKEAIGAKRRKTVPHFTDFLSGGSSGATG

The target of another assay is T3, GST-Dm-Relish (Drosophila melanogaster, UniProt Q94527 99-473).
T3 sequence: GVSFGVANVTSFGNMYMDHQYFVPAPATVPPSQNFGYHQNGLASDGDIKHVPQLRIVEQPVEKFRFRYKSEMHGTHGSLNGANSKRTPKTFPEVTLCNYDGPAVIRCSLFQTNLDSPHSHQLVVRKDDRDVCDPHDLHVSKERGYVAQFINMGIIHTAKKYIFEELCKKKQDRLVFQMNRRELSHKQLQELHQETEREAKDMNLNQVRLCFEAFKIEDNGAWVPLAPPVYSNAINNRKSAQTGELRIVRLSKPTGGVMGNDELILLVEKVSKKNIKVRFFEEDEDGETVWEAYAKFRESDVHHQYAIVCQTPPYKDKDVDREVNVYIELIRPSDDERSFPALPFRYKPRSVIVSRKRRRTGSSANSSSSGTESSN

The target in the next assay is T4, GST-Aq-NF-kB (Amphimedon queenslandica, UniProt A9Y5G7 2-389).
T4 sequence: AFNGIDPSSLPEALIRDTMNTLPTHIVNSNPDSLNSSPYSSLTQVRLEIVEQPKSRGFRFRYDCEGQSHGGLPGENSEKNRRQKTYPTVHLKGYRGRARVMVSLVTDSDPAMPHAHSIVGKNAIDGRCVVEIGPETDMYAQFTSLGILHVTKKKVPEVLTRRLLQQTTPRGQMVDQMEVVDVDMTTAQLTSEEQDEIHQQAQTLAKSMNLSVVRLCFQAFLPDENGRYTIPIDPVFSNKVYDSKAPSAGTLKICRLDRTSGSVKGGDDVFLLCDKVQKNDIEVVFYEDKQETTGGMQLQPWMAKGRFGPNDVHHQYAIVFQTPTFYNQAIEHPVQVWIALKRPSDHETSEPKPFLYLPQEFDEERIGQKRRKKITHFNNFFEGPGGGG

A further assay addresses T5, GST-Co-NF-kB (Capsaspora owczarzaki, UniProt F1ARL5 200-546).
T5 sequence: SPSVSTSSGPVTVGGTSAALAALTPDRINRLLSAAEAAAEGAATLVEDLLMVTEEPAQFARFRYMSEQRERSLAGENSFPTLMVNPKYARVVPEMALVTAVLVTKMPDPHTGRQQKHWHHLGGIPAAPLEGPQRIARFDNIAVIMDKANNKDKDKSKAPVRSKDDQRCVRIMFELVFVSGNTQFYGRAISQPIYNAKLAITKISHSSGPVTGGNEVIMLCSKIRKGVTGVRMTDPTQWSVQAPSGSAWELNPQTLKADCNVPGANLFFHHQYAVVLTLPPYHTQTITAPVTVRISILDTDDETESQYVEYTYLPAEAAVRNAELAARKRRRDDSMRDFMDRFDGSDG

For “CCGATTAACATCAAGGAATTACCTGATGTTAATCGGGTCTTGATTCGCTTGACGCTGCTG”, the binding signal with GST-Ap-NF-kB RHD was found to be 1.08 z-score; in assay [1], 2.06 z-score; with GST-Dm-Relish, 5.14 z-score; with GST-Aq-NF-kB, 3.3 z-score.

Turning to “CCGATTAACATCAGGAGATACCCTGATGTTAATCGGGTCTTGATTCGCTTGACGCTGCTG”, the binding signal turned out to be 3.04 z-score with GST-Ap-NF-kB RHD, 3.44 z-score in assay [1], 3.18 z-score with GST-Dm-Relish and 6.4 z-score with GST-Aq-NF-kB.

With “CCGATTAACATCAGGGAGAGCCCTGATGTTAATCGGGTCTTGATTCGCTTGACGCTGCTG”, the binding signal with GST-Ap-NF-kB RHD stood at 3.06 z-score; in assay [1], 3.59 z-score; with GST-Dm-Relish, 1.82 z-score; in the assay with GST-Aq-NF-kB it was 6.26 z-score.

On to “CCGATTAACATCAGGATATACCCTGATGTTAATCGGGTCTTGATTCGCTTGACGCTGCTG”, for which the binding signal with GST-Ap-NF-kB RHD was 2.02 z-score; in assay [1], 2.26 z-score; in the assay with GST-Dm-Relish it was 2.67 z-score; with GST-Aq-NF-kB it was 4.83 z-score.

As for “CCGATTAACATCAGAACTTTCCCTGATGTTAATCGGGTCTTGATTCGCTTGACGCTGCTG”, the binding signal with GST-Ap-NF-kB RHD was determined as 4.2 z-score; in assay [1], 6.87 z-score; in the assay with GST-Co-NF-kB, 3.78 z-score; with GST-Dm-Relish, 2.67 z-score; in the assay with GST-Aq-NF-kB, 7.19 z-score.

Consider “CCGATTAACATCACGGAAGTCCCTGATGTTAATCGGGTCTTGATTCGCTTGACGCTGCTG”, for which the binding signal worked out at 5.31 z-score with GST-Ap-NF-kB RHD, 5.39 z-score in assay [1], 6.53 z-score with GST-Dm-Relish and 5.41 z-score with GST-Aq-NF-kB.

“CCGATTAACATCACCCCTCCCCATGATGTTAATCGGGTCTTGATTCGCTTGACGCTGCTG”: the binding signal in the assay with GST-Ap-NF-kB RHD was found to be 3.7 z-score; in assay [1], 2.55 z-score; in the assay with GST-Co-NF-kB, 3.58 z-score; with GST-Dm-Relish it was 3.67 z-score; with GST-Aq-NF-kB it was 2.92 z-score.

“CCGATTAACATCACGGTATTTCCTGATGTTAATCGGGTCTTGATTCGCTTGACGCTGCTG”: the binding signal with GST-Ap-NF-kB RHD amounted to 1.56 z-score; in assay [1], 1.37 z-score; in the assay with GST-Dm-Relish, 3.77 z-score; in the assay with GST-Aq-NF-kB it was 4.59 z-score.

As for “CCGATTAACATCAGGGGCTGTACTGATGTTAATCGGGTCTTGATTCGCTTGACGCTGCTG”, the binding signal in the assay with GST-Ap-NF-kB RHD came to 2.83 z-score; in assay [1], 3.09 z-score; with GST-Dm-Relish, 3.56 z-score; with GST-Aq-NF-kB, 4.35 z-score.

In the case of “CCGATTAACATCAGGGGGATCACTGATGTTAATCGGGTCTTGATTCGCTTGACGCTGCTG”, the binding signal in the assay with GST-Ap-NF-kB RHD was 5.55 z-score; in assay [1], 4.61 z-score; with GST-Co-NF-kB, 5.17 z-score; with GST-Dm-Relish, 9.4 z-score; with GST-Aq-NF-kB, 5.38 z-score.

As for “CCGATTAACATCAGGGAAACCCATGATGTTAATCGGGTCTTGATTCGCTTGACGCTGCTG”, the binding signal with GST-Ap-NF-kB RHD amounted to 3.64 z-score; in assay [1] it was 4.19 z-score; in the assay with GST-Co-NF-kB, 2.54 z-score; in the assay with GST-Dm-Relish it was 8.17 z-score; with GST-Aq-NF-kB, 4.85 z-score.

Regarding “CCGATTAACATCAGGTATTTTTATGATGTTAATCGGGTCTTGATTCGCTTGACGCTGCTG”, the binding signal with GST-Ap-NF-kB RHD was found to be 1.27 z-score; in assay [1] it was 2.01 z-score; with GST-Dm-Relish, 3.8 z-score; with GST-Aq-NF-kB it was 2.77 z-score.

In the case of “CCGATTAACATCAAGGAATACCCTGATGTTAATCGGGTCTTGATTCGCTTGACGCTGCTG”, the binding signal amounted to 4.85 z-score with GST-Ap-NF-kB RHD; 5.51 z-score in assay [1]; 1.33 z-score with GST-Co-NF-kB; 7.24 z-score with GST-Dm-Relish; 5.58 z-score in the assay with GST-Aq-NF-kB.

On to “CCGATTAACATCACGGCAATCCCTGATGTTAATCGGGTCTTGATTCGCTTGACGCTGCTG”, for which the binding signal in the assay with GST-Ap-NF-kB RHD was 1.5 z-score; in assay [1], 1.21 z-score; with GST-Dm-Relish, 2.64 z-score; in the assay with GST-Aq-NF-kB, 2.66 z-score.

For “CCGATTAACATCACGGGTTTTTCTGATGTTAATCGGGTCTTGATTCGCTTGACGCTGCTG”, the binding signal with GST-Ap-NF-kB RHD stood at 3.7 z-score; in assay [1], 3.76 z-score; with GST-Dm-Relish, 5.07 z-score; with GST-Aq-NF-kB, 4.7 z-score.

As for “CCGATTAACATCAGGAATGTCCCTGATGTTAATCGGGTCTTGATTCGCTTGACGCTGCTG”, the binding signal with GST-Ap-NF-kB RHD is 3.06 z-score; in assay [1] it was 5.35 z-score; with GST-Dm-Relish, 3.4 z-score; with GST-Aq-NF-kB, 6.41 z-score.

Values taken from paper PMC5700166.
